Source: PubChem BioAssay AID1159580 (chemical genetic matrix, 2015)
Screen size: about 5,500 compounds; about 2,000 (36%) were called active. Roughly 18% stayed inconclusive and do not appear here. Cut-off read from the data, not from the text of the source: active = normalized growth mostly below about 0.91 (no sharp cut-off); inconclusive = no clear call, values can overlap the other calls; inactive = mostly above about 0.92. The list shows a part of the results.

Test: chemical genetic growth profiling, strain panel (AID 1159580);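 note: tested at 20 µM; growth read once vehicle control cultures reached saturation at 30 °C; 1 = growth at the plate median or of vehicle wells; lower values mean less growth of the strain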
Details: S. cerevisiae deletion strains, growth OD
[1] = locus YAL013W, strain DEP1, active compounds read low
[2] = locus YDL101C, strain DUN1, active compounds read low
[3] = locus YHR030C, strain SLT2, active compounds read low
[4] = locus YJR075W, strain HOC1, active compounds read low
[5] = locus YMR307W, strain GAS1, active compounds read low
[6] = locus YNL153C, strain GIM3, active compounds read low
[7] = locus YPL241C, strain CIN2, active compounds read low
[8] = locus YHR079C, strain IRE1, active compounds read low
[9] = locus YJL095W, strain BCK1, active compounds read low
[10] = locus YJR066W, strain TOR1, active compounds read low
[11] = locus YLR113W, strain HOG1, active compounds read low
[12] = locus YNL183C, strain NPR1, active compounds read low
[13] = locus YOR231W, strain MKK1, active compounds read low
[14] = locus YPL256C, strain CLN2, active compounds read low

Measured: normalized growth

Cc1cccc2nc(-c3ccccc3)oc(=O)c12
active: locus YLR085C, strain ARP6, active compounds read low 0.744 | locus YPL055C, strain LGE1, active compounds read low 0.781
inactive: [1] 0.966 | locus YBR229C, strain ROT2, active compounds read low 0.975 | [2] 0.968 | locus YDR150W, strain NUM1, active compounds read low 0.934 | locus YEL061C, strain CIN8, active compounds read low 0.936 | locus YGR078C, strain PAC10, active compounds read low 0.959 | locus YGR229C, strain SMI1, active compounds read low 0.984 | [3] 0.708 | locus YHR087W, strain rtc3, active compounds read low 0.953 | locus YJL187C, strain SWE1, active compounds read low 0.946 | locus YJR043C, strain POL32, active compounds read low 0.971 | [4] 0.942 | locus YKL190W, strain CNB1, active compounds read low 0.987 | locus YLR039C, strain RIC1, active compounds read low 0.826 | locus YLR058C, strain SHM2 (second series), active compounds read low 0.968 | locus YLR262C, strain YPT6, active compounds read low 0.942 | locus YML094W, strain GIM5, active compounds read low 0.88 | locus YMR219W, strain ESC1, active compounds read low 0.976 | locus YMR263W, strain SAP30, active compounds read low 0.958 | [5] 0.735 | locus YNL128W, strain TEP1, active compounds read low 0.974 | [6] 0.975 | locus YNL298W, strain CLA4 (second series), active compounds read low 0.95 | locus YNL322C, strain KRE1, active compounds read low 0.983 | locus YNR030W, strain Alg12, active compounds read low 0.929 | locus YOL006C, strain TOP1, active compounds read low 0.801 | [7] 0.915 | locus YPR135W, strain CTF4, active compounds read low 0.812

Cc1onc(-c2ccccc2Cl)c1-c1nc2ccccc2c(=O)o1
inactive: locus YAR019C, strain CDC15, active compounds read low 0.97 | locus YBL105C, strain PKC1, active compounds read low 0.975 | locus YBR135W, strain CKS1, active compounds read low 0.975 | locus YBR136W, strain MEC1, active compounds read low 0.973 | locus YBR160W, strain CDC28, active compounds read low 0.971 | locus YDL017W, strain CDC7, active compounds read low 0.969 | locus YDL028C, strain MPS1, active compounds read low 0.979 | [2] 0.963 | locus YDL108W, strain KIN28, active compounds read low 0.97 | locus YDL132W, strain cdc53, active compounds read low 0.975 | locus YDL214C, strain PRR2, active compounds read low 0.968 | locus YDR052C, strain DBF4, active compounds read low 0.969 | locus YDR054C, strain cdc34, active compounds read low 0.964 | locus YDR226W, strain ADK1, active compounds read low 0.97 | locus YDR477W, strain SNF1, active compounds read low 0.962 | locus YER123W, strain YCK3, active compounds read low 0.953 | locus YER133W, strain GLC7, active compounds read low 0.984 | locus YFL009W, strain cdc4, active compounds read low 0.974 | locus YFL029C, strain CAK1, active compounds read low 0.956 | locus YFR003C, strain YPI1, active compounds read low 0.972 | locus YFR019W, strain FAB1, active compounds read low 0.979 | locus YFR028C, strain CDC14, active compounds read low 0.973 | locus YGR040W, strain KSS1, active compounds read low 0.96 | locus YGR052W, strain FMP48, active compounds read low 1.03 | locus YGR092W, strain DBF2, active compounds read low 0.983 | [3] 0.958 | [8] 0.936 | locus YHR082C, strain KSP1, active compounds read low 0.991 | locus YHR205W, strain SCH9, active compounds read low 0.932 | locus YIL147C, strain SLN1, active compounds read low 0.969 | [9] 0.954 | locus YJL128C, strain PBS2, active compounds read low 0.925 | locus YJL157C, strain FAR1, active compounds read low 0.987 | locus YJR016C, strain ILV3, active compounds read low 0.974 | locus YJR066W, strain TOR1 (second series), active compounds read low 0.967 | [10] 0.978 | locus YKL048C, strain ELM1, active compounds read low 0.947 | locus YKL067W, strain YNK1, active compounds read low 0.961 | locus YKL101W, strain HSL1, active compounds read low 0.939 | locus YKL193C, strain SDS22, active compounds read low 0.969 | locus YKL203C, strain TOR2, active compounds read low 1.02 | [11] 0.872 | locus YLR133W, strain CKI1, active compounds read low 0.965 | locus YLR403W, strain SFP1, active compounds read low 0.953 | locus YML070W, strain DAK1, active compounds read low 0.956 | locus YMR001C, strain CDC5, active compounds read low 0.974 | locus YMR205C, strain PFK2 (second series), active compounds read low 0.955 | locus YMR277W, strain FCP1, active compounds read low 0.987 | locus YNL006W, strain LST8, active compounds read low 0.982 | locus YNL020C, strain ARK1, active compounds read low 0.969 | locus YNL161W, strain CBK1, active compounds read low 0.969 | [12] 0.96 | locus YNL207W, strain RIO2, active compounds read low 0.97 | locus YNL222W, strain SSU72, active compounds read low 0.975 | locus YNL307C, strain MCK1 (second series), active compounds read low 0.987 | locus YOL078W, strain AVO1, active compounds read low 0.976 | locus YOL136C, strain PFK27, active compounds read low 0.958 | locus YOR061W, strain CKA2, active compounds read low 0.961 | locus YOR119C, strain RIO1, active compounds read low 0.983 | [13] 0.929 | locus YOR329C, strain SCD5, active compounds read low 0.966 | locus YPL031C, strain PHO85, active compounds read low 0.978 | locus YPL153C, strain RAD53, active compounds read low 0.956 | locus YPL204W, strain HRR25, active compounds read low 0.978 | locus YPL209C, strain IPL1, active compounds read low 0.969 | [14] 0.882 | locus YPR025C, strain CCL1, active compounds read low 0.975 | locus YPR106W, strain ISR1, active compounds read low 0.96 | locus YPR111W, strain DBF20, active compounds read low 0.963 | strain NNK1, active compounds read low 0.958 | strain TSCII, active compounds read low 0.968

COc1ccccc1OCC(O)CN1CCN(CC(=O)Nc2c(C)cccc2C)CC1 (stereo not drawn)
inactive: [1] 0.996 | locus YAL021C, strain ccr4, active compounds read low 0.991 | locus YAL026C, strain drs2, active compounds read low 1.03 | locus YAL030W, strain snc1, active compounds read low 1.01 | locus YAL040C, strain CLN3, active compounds read low 1 | locus YBL061C, strain skt5, active compounds read low 1.02 | locus YBR009C, strain hhf1, active compounds read low 0.986 | locus YBR023C, strain chs3, active compounds read low 1.03 | locus YBR171W, strain sec66, active compounds read low 1.02 | locus YBR231C, strain swc5, active compounds read low 0.991 | locus YBR279W, strain paf1, active compounds read low 1.02 | locus YCL011C, strain gbp2, active compounds read low 1.01 | locus YCL016C, strain dcc1, active compounds read low 1.04 | locus YCL061C, strain MRC1 (second series), active compounds read low 1 | locus YCL061C, strain MRC1, active compounds read low 0.993 | locus YCL069W, strain vba3, active compounds read low 1.02 | locus YCR088W, strain abp1, active compounds read low 1.02 | locus YDL005C, strain med2, active compounds read low 1 | locus YDL040C, strain nat1, active compounds read low 1 | locus YDR001C, strain nth1, active compounds read low 1 | locus YDR069C, strain doa4, active compounds read low 0.991 | locus YDR137W, strain rgp1, active compounds read low 1.06 | locus YDR159W, strain sac3, active compounds read low 0.912 | locus YDR195W, strain ref2 0.993 | locus YDR297W, strain sur2, active compounds read low 1 | locus YDR334W, strain swr1, active compounds read low 1 | locus YDR335W, strain msn5, active compounds read low 1.01 | locus YDR363W, strain ESC2, active compounds read low 0.998 | locus YDR392W, strain spt3, active compounds read low 0.942 | locus YEL003W, strain gim4, active compounds read low 0.976 | locus YEL037C, strain rad23, active compounds read low 1.01 | locus YEL061C, strain CIN8 (second series), active compounds read low 0.997 | locus YER002W, strain NOP16, active compounds read low 0.993 | locus YER015W, strain faa2, active compounds read low 1.01 | locus YER016W, strain bim1, active compounds read low 1.03 | locus YER111C, strain swi4, active compounds read low 1.02 | locus YER155C, strain BEM2 (second series), active compounds read low 0.957 | locus YFR010W, strain ubp6, active compounds read low 0.97 | locus YGL167C, strain pmr1, active compounds read low 0.989 | locus YGL173C, strain kem1, active compounds read low 0.987 | locus YGL227W, strain vid30, active compounds read low 1.02 | locus YGL240W, strain doc1, active compounds read low 0.987 | locus YGL253W, strain hxk2, active compounds read low 1.06 | locus YHR013C, strain ard1, active compounds read low 1.03 | locus YHR027C, strain rpn1, active compounds read low 0.988 | [3] 1.06 | [8] 1.05 | locus YHR142W, strain chs7, active compounds read low 1.02 | locus YJL092W, strain hpr5, active compounds read low 1 | locus YJL095W, strain BCK1 (second series), active compounds read low 1.02 | [9] 1.02 | locus YJL115W, strain asf1, active compounds read low 1 | locus YJL129C, strain trk1, active compounds read low 1.03 | locus YJL154C, strain vps35, active compounds read low 1 | locus YJL164C, strain tpk1, active compounds read low 0.979 | locus YJL166W, strain qcr8, active compounds read low 0.997 | [10] 0.977 | [4] 1 | locus YKL160W, strain elf1, active compounds read low 1.01 | locus YKR026C, strain gcn3, active compounds read low 1 | locus YKR091W, strain srl3, active compounds read low 1 | locus YLL001W, strain dnm1, active compounds read low 0.964 | locus YLL026W, active compounds read low 1.01 | locus YLL041C, strain sdh2, active compounds read low 1.02 | locus YLR027C, strain aat2, active compounds read low 1 | [11] 0.982 | locus YLR221C, strain rsa3, active compounds read low 0.972 | locus YLR258W, strain gsy2, active compounds read low 1.03 | locus YLR262C, strain YPT6 (second series), active compounds read low 1.02 | locus YLR320W, strain mms22, active compounds read low 0.937 | locus YLR342W, strain FKS1, active compounds read low 1.02 | locus YLR357W, strain rsc2, active compounds read low 0.99 | locus YLR370C, strain arc18, active compounds read low 1.01 | locus YLR384C, strain iki3, active compounds read low 0.997 | locus YML120C, strain ndi1, active compounds read low 0.976 | locus YMR058W, strain fet3, active compounds read low 1.01 | locus YMR125W, strain sto1, active compounds read low 1.01 | locus YMR129W, active compounds read low 0.988 | locus YMR205C, strain PFK2, active compounds read low 1 | locus YMR231W, strain pep5, active compounds read low 1 | [5] 1.02 | locus YNL071W, strain lat1, active compounds read low 1 | [6] 1.06 | locus YNL175C, strain NOP13, active compounds read low 1.01 | [12] 0.963 | locus YNL197C, strain WHI3, active compounds read low 1.01 | locus YNL209W, strain ssb2, active compounds read low 1.02 | locus YNL224C, strain SQS1, active compounds read low 1.01 | locus YNL248C, strain rpa49, active compounds read low 1.07 | locus YNL322C, strain KRE1 (second series), active compounds read low 1.02 | locus YNR049C, strain mso1, active compounds read low 1 | locus YOR001W, strain rrp6, active compounds read low 0.924 | locus YOR070C, strain gyp1, active compounds read low 1.01 | locus YOR080W, strain dia2, active compounds read low 1.01 | locus YOR083W, strain WHI5 (second series), active compounds read low 1.02 | locus YOR083W, strain WHI5, active compounds read low 0.974 | locus YOR106W, strain vam3, active compounds read low 1.04 | [13] 1.01 | locus YOR265W, strain rbl2, active compounds read low 0.98 | locus YOR270C, strain vph1, active compounds read low 0.991 | locus YOR290C, strain snf2, active compounds read low 1.06 | locus YPL051W, strain arl3, active compounds read low 1.04 | locus YPL078C, strain atp4, active compounds read low 1.07 | locus YPL106C, strain sse1, active compounds read low 1.1 | locus YPL240C, strain hsp82, active compounds read low 1 | [7] 1.01 | [14] 1.05
